In article PMC10726135, “HNF4α isoforms regulate the circadian balance between carbohydrate and lipid metabolism in the liver”:
In all, about 18,000 sequences were measured (“log2 normalized intensity”: median about 0.39, highest 2% from about 6.6 on). The entries come from a sample that favours the highest values as a whole.

What follows are sequences tested against T1, HNF4alpha2 (COS-7 nuclear extract) (Homo sapiens, UniProt P41235 1-474) (assay: protein-binding microarray; COS-7 nuclear extract on double-stranded Agilent 4x180k PBM; binding buffer, salt, pH and temperature not given in the material; high values mean tight binding). Settings: chain copies: 2; label: 3' end of strand 1 on the slide; dsDNA, one strand shown.
T1 sequence: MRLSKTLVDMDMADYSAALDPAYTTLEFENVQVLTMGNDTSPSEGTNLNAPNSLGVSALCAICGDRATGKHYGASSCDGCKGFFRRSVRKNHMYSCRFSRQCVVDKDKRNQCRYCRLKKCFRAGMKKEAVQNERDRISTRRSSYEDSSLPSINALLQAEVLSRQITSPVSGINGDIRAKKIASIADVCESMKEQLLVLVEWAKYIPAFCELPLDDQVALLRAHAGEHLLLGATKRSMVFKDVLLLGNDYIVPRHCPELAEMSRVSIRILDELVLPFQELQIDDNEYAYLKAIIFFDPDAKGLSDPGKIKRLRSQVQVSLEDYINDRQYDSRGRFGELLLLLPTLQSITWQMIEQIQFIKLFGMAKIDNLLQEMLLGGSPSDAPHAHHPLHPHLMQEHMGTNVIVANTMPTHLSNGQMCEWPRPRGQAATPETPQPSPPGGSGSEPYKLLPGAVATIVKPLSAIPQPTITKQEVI
Procedure, shortened: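 A custom Agilent SurePrint G3 4x180k array, spotted in quadruplicate with ~44,000 test sequences as ~60-nt oligonucleotides made double-stranded, was incubated with nuclear extracts. The extracts came from COS-7 cells transiently transfected by CaPO4 with a human HNF4α isoform expression vector. Bound HNF4α was imaged on an Agilent G2565CA scanner at 2-µm resolution, and the binding signal was taken as Agilent software's background-corrected, normalized gProcessedSignal.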

Sequence | binding signal [log2 normalized intensity]
CTGCGTAACTTACAGTGCACTTTGACCGCTGCCTAGGGAGATTAGAGTATCGGTCGA | 7.14
GCTATCTTATCTTTGACCTTACCAGCCCACGCCTAGGGAGATTAGAGTATCGGTCGA | 2.3
TACAGAATTCTCATGGAGGACTTTGGCCTTGCCTAGGGAGATTAGAGTATCGGTCGA | 7.11
AGGCCTGGAACCTGTCTGACAGGATGAATTGCCTAGGGAGATTAGAGTATCGGTCGA | -0.627
CCCCCTTTTGCTTTCCGTTAGGCTACAGTGGCCTAGGGAGATTAGAGTATCGGTCGA | 1.03
GACCTTTGACCTTTATACCTGTACGTTACTGCCTAGGGAGATTAGAGTATCGGTCGA | 7.39
AGGTCAGGGAGTAGGTTTGATTTGTGAAAGGCCTAGGGAGATTAGAGTATCGGTCGA | 0.942
TAACTTACAGTGCACTTTGACCGCTCATTTGCCTAGGGAGATTAGAGTATCGGTCGA | 5.83
TGTCACACACAGACTTGGGTTCAAAGAGCAGCCTAGGGAGATTAGAGTATCGGTCGA | 3.94
GGCTAGGGCAAAGATCAAACATACAGTAAAGCCTAGGGAGATTAGAGTATCGGTCGA | 1.77
ATCCTTACACAGCAGCTTTAGTCAGAGATTGCCTAGGGAGATTAGAGTATCGGTCGA | -0.896
AACCTTCATCTCTCTTTGTTGACATCTGCTGCCTAGGGAGATTAGAGTATCGGTCGA | 0.528
TAGGTATGCCCCATGGTAAGAACTACAGTTGCCTAGGGAGATTAGAGTATCGGTCGA | 0.881
GGACTTTGGCCTTACTTGGCCTGTTTGCTGGCCTAGGGAGATTAGAGTATCGGTCGA | 5.51
GGTATGTTTGTGATATTGTGAAATATATATGCCTAGGGAGATTAGAGTATCGGTCGA | 2.03
ATGGTTTGACCCTGCGATAAGTAGATACCAGCCTAGGGAGATTAGAGTATCGGTCGA | 0.964
CACATTCCTAGACCTTTGACCTTTATACCTGCCTAGGGAGATTAGAGTATCGGTCGA | 7.82
AAAGACTTGCTCATTGATGAGTGACCTTTGGCCTAGGGAGATTAGAGTATCGGTCGA | 6.15
GCCAATTCAGCAAACAAAGGCACTTCTCTCGCCTAGGGAGATTAGAGTATCGGTCGA | -0.96
CTGAATGGAATGAAGATACTGGATAACCTTGCCTAGGGAGATTAGAGTATCGGTCGA | 0.695
GTCAAAACTTTGTTTGAGTTCCAAAGTCCAGCCTAGGGAGATTAGAGTATCGGTCGA | 6.99
GGACTTTGGGCTGTGTTTTGCCCCTGCAGAGCCTAGGGAGATTAGAGTATCGGTCGA | 3.66

Sequence | binding signal [log2 normalized intensity]
GCAGGGGATGCCCTTTGACCTCTGCTTCCTGCCTAGGGAGATTAGAGTATCGGTCGA | 8.18
GAACAGCAAGACTTTGGCCCTGCAGACTTTGCCTAGGGAGATTAGAGTATCGGTCGA | 2.09
TTCTCTGTGACCTTTGGAAGGTGGGGGAGGGCCTAGGGAGATTAGAGTATCGGTCGA | 4.13
GAGAGAGAGAGAGGTGGGCAAAGGTCTCAAGCCTAGGGAGATTAGAGTATCGGTCGA | 2.55
CCCCTAAAGGAGGCAAGGTCCAAACTTCTCGCCTAGGGAGATTAGAGTATCGGTCGA | 1.7
TATCTTTGGAGAATGCCTTTTGTGTAGGAGGCCTAGGGAGATTAGAGTATCGGTCGA | 1.64
CACTTCTGAAAAAAATATTGAACAAAGATTGCCTAGGGAGATTAGAGTATCGGTCGA | -0.491
CTGGTGTGCTTTCTGTCCTCTCAAAGTCCAGCCTAGGGAGATTAGAGTATCGGTCGA | 3.7
CATTTTACAGTGCCATTTATCAGTGATTTCGCCTAGGGAGATTAGAGTATCGGTCGA | 0.854
CAGCAACACTCTACTACTTGACCTTTGAAAGCCTAGGGAGATTAGAGTATCGGTCGA | 6.06
TTTCATCTTCTTAGCCTTTGAACCCCACACGCCTAGGGAGATTAGAGTATCGGTCGA | 4.78
TCTTCCTTTCTATCAGCTCTCCGTGGACTTGCCTAGGGAGATTAGAGTATCGGTCGA | 3.08
AGAATGAGACCTGCTAGGCTGCATTCTCTGGCCTAGGGAGATTAGAGTATCGGTCGA | -0.977
TGCTTCTTGGCCTCTTTGTTTACACTGTGAGCCTAGGGAGATTAGAGTATCGGTCGA | 1.53
GACATGCAGTATGGGGACTTTGGACTCCTGGCCTAGGGAGATTAGAGTATCGGTCGA | 7.53
TTGGAGAATGCCTTTTGTGTAGGAGTACACGCCTAGGGAGATTAGAGTATCGGTCGA | 1.7
GTGCTCCCTCCCCCTGCATGAACCTTTGCTGCCTAGGGAGATTAGAGTATCGGTCGA | 3.19
ACACCGTATCATCAAACCTGTTATTTGCGCGCCTAGGGAGATTAGAGTATCGGTCGA | 1.25
CTGTCGTCCCAGGGCAAAGGTCACCAGCTAGCCTAGGGAGATTAGAGTATCGGTCGA | 6.66
GCAGTGGGACAAAGGTCACAGGAAAGGGACGCCTAGGGAGATTAGAGTATCGGTCGA | 4.13
GAGGCTGCTCTCTGTCCCTGCACCCTACCCGCCTAGGGAGATTAGAGTATCGGTCGA | 1.6
